Source: PubChem
A selection: hits, their analogues and other compounds. The true share with any hit is near 18%.
DT40 TDP1 no CPT – qHTS for Inhibitors of human tyrosyl-DNA phosphodiesterase 1 (TDP1): qHTS in cells in absence of CPT | 420,000 compounds, 15% hits | DT40 Tdp1-/- hTDP1 cells, no CPT, ATP luminescence, 48 h | Potency, µM (titrated, usually from 46.2 µM), for the others: at the top dose activity change, negative = growth inhibition, actives largely listed as inhibitors; note: potency is the fitted concentration of half-maximal effect; nearly all actives have a fitted effect of over 55% in size
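Stably hTDP1-transfected Tdp1-null chicken DT40 cells were treated with library compounds minus camptothecin and grown for at least 48 hr at 37 °C, after which cellular ATP was quantified by luminescence.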
RORgamma inh – qHTS for inhibitors of ROR gamma transcriptional activity. Potency, µM (doses to about 53.6 µM), inactives show at the top dose activity change, negative = inhibition, hits mostly inhibitors. Drosophila S2 Gal4-RORgamma UAS-luciferase reporter, 20 h. 310,000 compounds, 5.4% hits; note: potency is the fitted concentration of half-maximal effect; nearly all actives have a fitted effect of over 60% in size
Target sequence (P51450 whole entry, looked up, the tested form may be a part): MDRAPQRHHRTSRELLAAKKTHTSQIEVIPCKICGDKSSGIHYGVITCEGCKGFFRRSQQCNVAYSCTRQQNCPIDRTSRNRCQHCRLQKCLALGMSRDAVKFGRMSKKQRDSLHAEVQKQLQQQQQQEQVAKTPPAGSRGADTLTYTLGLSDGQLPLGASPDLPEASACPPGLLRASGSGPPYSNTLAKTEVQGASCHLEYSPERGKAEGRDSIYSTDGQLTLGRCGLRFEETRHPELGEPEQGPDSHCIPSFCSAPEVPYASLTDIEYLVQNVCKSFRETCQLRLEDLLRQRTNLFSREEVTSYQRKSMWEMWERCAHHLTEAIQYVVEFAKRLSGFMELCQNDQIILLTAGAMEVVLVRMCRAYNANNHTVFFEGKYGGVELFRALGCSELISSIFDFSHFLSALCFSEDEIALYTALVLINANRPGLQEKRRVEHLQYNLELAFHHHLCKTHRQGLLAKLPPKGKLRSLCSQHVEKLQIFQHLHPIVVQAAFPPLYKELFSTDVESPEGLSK
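Luciferase reporter read in Schneider cells carrying Gal4-RORγ (mouse) and UAS-Photinus luciferase; cells given compound 1 h before 700 uM copper sulfate induction, then incubated 20 h at ambient temperature.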
Gal4-VP16 FLuc – VP16 counterscreen qHTS for inhibitors of ROR gamma transcriptional activity; 310,000 compounds, 3.5% hits; AID 2546, 2010; Drosophila S2 Gal4-VP16 UAS-luciferase, luminescence, 20 h; Potency, µM (titrated, usually from 53.6 µM), for inactives: at the top dose activity, negative = inhibition, hits mostly inhibitors;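 note: Gal4-VP16 expression switched on by copper sulfate through the metallothionein promoter; potency is the fitted concentration of half-maximal effect; nearly all actives have a fitted effect of over 50% in size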
TDP1 cell CPT – qHTS for Inhibitors of human tyrosyl-DNA phosphodiesterase 1 (TDP1): qHTS in cells in presence of CPT; chicken DT40 Tdp1-/-;hTDP1 cells + 20 nM CPT, ATP luminescence, 48 h; 420,000 compounds, 12% hits; Potency, µM (titrated, usually from 46.2 µM), for the others: at the top dose activity change, negative = growth inhibition, actives largely listed as inhibitors; note: potency is the fitted concentration of half-maximal effect; nearly all actives have a fitted effect of over 55% in size
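Chicken DT40 Tdp1-/- cells complemented with human TDP1, 400 cells/well, exposed to compounds plus 20 nM camptothecin for at least 48 h at 37 C; viability read as ATP content by CellTiter-Glo luminescence.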
LDHA block – qHTS assay for inhibitors of human lactate dehydrogenase. L-lactate dehydrogenase A chain (Homo sapiens), P00338. purified LDHA, NADH/diaphorase-resazurin fluorescence; stronger effect = lower value. activity change, % (values are at about 110 or 230 µM). 480,000 compounds, 0.15% hits; in the data active = activity change below about -30%; inconclusive = mostly about -25% to -30%;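 note: plate controls were DMSO wells for no effect and wells without enzyme for full effect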
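Remaining NADH was detected by diaphorase (0.133 mg/mL) converting 37 µM resazurin to fluorescent resorufin, read at 0 and 20 minutes. The preceding 5-minute room-temperature reaction used 2 nM LDHA, 0.2 mM sodium pyruvate and 0.06 mM NADH at pH 7.4.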
IL1B secr inh – qHTS for Inhibitors of Inflammasome Signaling: IL-1-beta AlphaLISA Primary Screen; THP-1 LPS/ATP IL-1B secretion, AlphaLISA, 16 h; stronger effect = lower value; activity change, % at 57.5 µM; 360,000 compounds, 4.7% hits; in the data active = activity change below about -50%; inconclusive = mostly about -30% to -49%
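Secreted IL-1B measured by AlphaLISA bead assay after 16 h compound exposure of THP-1 cells; compounds (final up to 57.5 uM) added 1 h before LPS (250 ng/mL) and ATP (1.25 mM) stimulation; lower signal means less secretion.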
* = called active by the depositor; i = inactive; ? = inconclusive; · = no result shown; ! = a repeat was not active; [ ] = another dose, or the depositor's remark. Unless noted, calls come from the whole dose curve; as a rule, active = well fitted curve in the direction sought with a large enough effect; inconclusive = small, poorly fitted or top-dose-only effect, or another doubt; inactive = no such curve, though single readings can be large; an effect the other way counts as inactive or inconclusive. Unless noted, % is set by controls: 0 for no effect and ±100 for the full control effect.

SMILES	DT40 TDP1 no CPT	RORgamma inh	Gal4-VP16 FLuc	TDP1 cell CPT	LDHA block	IL1B secr inh
O=C(CSCc1ccccc1)N1CCN(c2cccc(C(F)(F)F)c2)CC1	?	24%	21%	?	3	18
Cc1ccc2sc(NNC(=O)c3cc(-c4cccs4)nc4ccccc34)nc2c1C	·	4.5µM*	18µM*	·	·	·
CCOc1ccc(CCNC(=O)CSCc2ccc(C)cc2)cc1OCC	?	36%	?	?	2	11
CCCC(=O)NCC(c1ccc2c(c1)OCO2)N1CCN(c2ccc(F)cc2)CC1 (stereo unspecified)	21µM*	·	·	?	-8	·
CCCc1[nH][nH]c(=O)c1C(c1ccc(Cl)cc1)C(C#N)C#N (stereo unspecified)	-23%	-12%	-26%	-12%	2	-83*
CNC(=O)NC(=O)C(C)Oc1ccc2ccc(=O)oc2c1 (stereo unspecified)	·	·	·	·	-8	·
N#Cc1ccc(-c2nc3ccccc3c(=O)n2O)cc1	?	16µM*	?	-18%	2	-1
Cc1ccc(N2C(=O)CCSC23C(=O)N(Cc2ccccc2)c2ccccc23)cc1F (stereo unspecified)	12µM*	·	·	21µM*	-5	·
C/C(=N\Oc1cc(N)cc([N+](=O)[O-])c1)c1ccncc1	·	·	·	·	13	·
[O-][n+]1c2ccccc2c2n1CCN=C2c1ccc(Cl)cc1	-22%	·	·	-12%	2	15
CNC(=O)c1ccc(NC(=O)CSc2ncc(-c3ccc(F)cc3)o2)cc1	·	·	·	·	-4	·
Cc1cc(/C=C2\SC(=Nc3ccc(F)cc3)NC2=O)c(C)n1-c1ccc(S(N)(=O)=O)cc1	5.2µM*	-24%	?	5.2µM*	-7	-8
CCc1cccc2c(C(=O)COC(=O)c3cc(S(=O)(=O)N4CCOCC4)ccc3F)c[nH]c12	·	·	·	·	8	·
OC(CNCc1ccccc1F)COc1cccc2ccccc12 (stereo unspecified)	?	-8%	-3%	?	-7	-70*
c1ccc2c(-c3csc(NC4CCCC4)n3)c[nH]c2c1	·	·	·	·	9	·
COc1ccc(-c2cnc3c(NC(C)=O)cc(-c4ccc(C(=O)N5CCOCC5)cc4)cn23)cc1OC	23µM*	·	·	?	-1	?
CS(=O)(=O)Nc1cccc(NC(=O)c2cccc3c(-c4cccc(C(N)=O)c4)coc23)c1	?	·	·	18µM*	-1	?
CNS(=O)(=O)c1ccc2c3c(cccc13)C(=O)N2C	-11%	-6%	26%	-21%	0	-84*
Cc1cccc(N2CCN(C(=O)CCN3C(=O)C4C5C=CC(C5)C4C3=O)CC2C)c1 (stereo unspecified)	26µM*	8%	-3%	-29%	0	-7
O=S(=O)(NCC(c1ccco1)N1CCN(c2ccc(F)cc2)CC1)c1ccc(F)cc1 (stereo unspecified)	?	11%	0%	23µM*	3	25
COc1ccc2c(c1)CCc1cnc(-n3ncc(C(=O)NCCCc4ccncc4)c3C)nc1-2	18µM*	·	·	-2%[9.04 µM]	·	·
Cc1cccc(-n2c(C)nc3cc(C(=O)NC4CCCCCC4)ccc32)c1	23µM*	·	·	13µM*	1	·
Cc1ccc(NS(=O)(=O)c2ccc(-n3cccn3)cc2)c(Br)c1	16µM*	·	·	18µM*!	-5	23
O=C(Nc1ccc2c(c1)OCCO2)C(CCc1ccccc1)N1CCN(C/C=C/c2ccccc2)CC1 (stereo unspecified)	?	·	·	?	1	?
Cc1cccc2cc3ccccc3nc12	?	·	·	?	-4	1
SMILES	DT40 TDP1 no CPT	RORgamma inh	Gal4-VP16 FLuc	TDP1 cell CPT	LDHA block	IL1B secr inh
O=C(NCCc1ccc(Cl)cc1)C12CC3CC(CC(C3)C1)C2	·	·	·	·	-1	·
Cc1cccc(NC(=O)CSc2nc(=O)n(Cc3ccco3)c3c2CCC3)c1C	?	·	·	-23%	-3	·
COc1ccc(C2NC(=O)NC(C)=C2C(=O)OC2CCCCC2)cc1 (stereo unspecified)	?	·	·	18µM*	-19	-25
CCN(CC)c1ccc2cc(-c3nnc(-c4ccncc4)o3)c(=O)oc2c1	21µM*	7%	-2%	12µM*	0	9
O=C(Nc1ccc(F)cc1)c1ccc(S(=O)(=O)NCC2CCCO2)cc1 (stereo unspecified)	13µM*	17%	-20%	18µM*	-5	?
CNC(=S)N/N=C(\C)c1ccc(Cl)s1	4.6µM*	0.4µM*	1.1µM*	2.9µM*	-12	3
Cc1ccc(N(C(C)C(=O)N2CCN(Cc3ccccc3)CC2)S(C)(=O)=O)cc1 (stereo unspecified)	?	-11%[1.91 µM]	-24%	?	5	13
CCC(=O)Nc1ccc(-c2csc(NC(C)COC)n2)cc1 (stereo unspecified)	·	·	·	·	6	·
CCOC(=O)c1cnc2ccc(C)cc2c1Nc1ccccc1OCC	·	·	·	·	8	·
O=C(O)/C=C/c1ccc(Br)s1	·	·	·	·	1	·
CCCCOc1ccc(C(=O)Nc2ccc(N3CCN(C(=O)C(C)C)CC3)cc2)cc1	7.3µM*	-22%	-4%	8.2µM*	-2	-8
O=C(c1ccc(F)cc1)C1CCN(C(=O)c2ccccc2)CC1	?	10%	0%	-1%	-11	?
CCCCN(C=O)c1c(CC)nc2c(OCC(=O)c3ccc(F)cc3)cccn12	?	·	·	?	1	0
